Screens: PubChem BioAssay, Broad Institute
NSD2 HMT inh: inhibitors of human histone methyltransferase NSD2 | O96028 | NSD2 peptide methylation, AlphaScreen, 120 min | inhibition, % at 12.5 µM | 310,000 tested, 0.54% active; in the data active means inhibition above about 50%
Target sequence (O96028 whole entry, looked up): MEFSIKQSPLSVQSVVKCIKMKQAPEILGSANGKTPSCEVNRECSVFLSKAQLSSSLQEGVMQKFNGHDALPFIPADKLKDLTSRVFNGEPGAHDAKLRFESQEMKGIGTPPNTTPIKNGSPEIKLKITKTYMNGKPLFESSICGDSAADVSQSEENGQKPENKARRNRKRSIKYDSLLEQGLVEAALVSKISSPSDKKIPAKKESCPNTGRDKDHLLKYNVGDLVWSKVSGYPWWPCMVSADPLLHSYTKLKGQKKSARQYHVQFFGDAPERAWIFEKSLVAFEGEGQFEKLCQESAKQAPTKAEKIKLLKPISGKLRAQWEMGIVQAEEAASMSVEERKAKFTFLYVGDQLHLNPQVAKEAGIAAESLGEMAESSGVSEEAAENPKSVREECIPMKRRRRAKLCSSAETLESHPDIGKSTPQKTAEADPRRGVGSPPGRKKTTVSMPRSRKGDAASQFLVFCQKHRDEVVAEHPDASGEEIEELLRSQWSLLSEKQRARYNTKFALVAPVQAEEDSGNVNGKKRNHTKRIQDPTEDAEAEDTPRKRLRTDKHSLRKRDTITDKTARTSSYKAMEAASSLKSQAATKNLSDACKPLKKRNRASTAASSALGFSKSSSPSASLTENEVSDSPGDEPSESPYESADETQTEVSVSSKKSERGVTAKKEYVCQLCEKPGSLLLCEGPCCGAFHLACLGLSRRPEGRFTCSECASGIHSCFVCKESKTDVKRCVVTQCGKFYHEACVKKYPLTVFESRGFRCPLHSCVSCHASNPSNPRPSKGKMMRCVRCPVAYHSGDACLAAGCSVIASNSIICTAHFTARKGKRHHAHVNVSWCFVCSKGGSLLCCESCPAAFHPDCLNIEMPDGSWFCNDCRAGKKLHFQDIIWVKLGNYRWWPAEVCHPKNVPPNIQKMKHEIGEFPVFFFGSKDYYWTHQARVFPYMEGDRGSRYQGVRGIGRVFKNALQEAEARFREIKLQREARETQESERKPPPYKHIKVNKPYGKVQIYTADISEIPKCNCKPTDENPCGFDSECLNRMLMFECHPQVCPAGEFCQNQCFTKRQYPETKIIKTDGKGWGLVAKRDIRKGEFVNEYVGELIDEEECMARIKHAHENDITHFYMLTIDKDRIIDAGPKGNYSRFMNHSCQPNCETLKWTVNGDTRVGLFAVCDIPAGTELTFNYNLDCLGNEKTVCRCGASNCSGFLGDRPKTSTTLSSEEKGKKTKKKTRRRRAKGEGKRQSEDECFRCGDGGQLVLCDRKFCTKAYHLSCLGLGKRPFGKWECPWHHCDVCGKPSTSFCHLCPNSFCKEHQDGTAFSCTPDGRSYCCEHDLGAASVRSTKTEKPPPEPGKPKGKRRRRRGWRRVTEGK
AF4-AF9 inh: blocks AF4 peptide binding to human AF9 | inhibition, % at 10 µM | 350,000 tested, 0.47% active | P42568 | AID 651704 | AlphaScreen, biotin-AF4 peptide binding to FLAG-AF9;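 active means every replicate reaching a set inhibition limit, whatever the replicate mean, cut at about 25% in these data; inconclusive means mean inhibition reaches that limit but some replicates miss it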;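 further: 0% = plate neutral control median and 100% = total signal loss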
HIV Env fusion: HIV envelope-mediated fusion inhibition; inhibition, % at 12.3 µM; 360,000 tested, 1.1% active; AID 651610; HeLa-JRFL Env/CEM21 cell fusion, luciferase;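 active means mean replicate inhibition score of at least 50 and every replicate individually at or above 50; inconclusive means only one of the two criteria met; inactive means mean below 50 and not all replicates reaching 50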;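 further: 0% = plate neutral controls and 100% = maraviroc near 300 nM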
PGC1a acetyl inh: lowers PGC1a acetylation signal in U2OS cells; AlphaScreen anti-acetyl-lysine; with virally co-expressed GCN5 acetyltransferase; inhibition, % at 15.6 µM; 350,000 tested, 0.17% active; AID 651687;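 active means every replicate shows inhibition of at least 40%; inconclusive means mean inhibition at least 40% but some replicate below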;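 further: 0% = neutral control wells and 100% = positive control wells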
INS-1E GSIS act: primary screen for activators of insulin secretion dependent on glucose, INS-1E cells, GLuc reporter luminescence. activation, % at 16.6 µM. 370,000 tested, 0.61% active. INS-1E GLuc reporter insulin secretion, 2-3 h;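 active means lowest replicate activation of at least 40%, so every replicate reaches that level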;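 further: 0% = median of neutral control wells and 100% = median of IBMX positive control wells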
* marks the source's active call; other numbers are inactive results; ? = inconclusive; · = no result given; [ ] = remark or other dose. Compounds with a hit are over-represented: about 2.1% of the library has one in this group of screens.

SMILES	NSD2 HMT inh	AF4-AF9 inh	HIV Env fusion	PGC1a acetyl inh	INS-1E GSIS act
CC(=O)c1cccc(NC(=O)C2=CC(c3cccs3)=NS(=O)(=O)N2C)c1	9	3	0	-15	-8
Nc1cc(=O)[nH]c(SCC(=O)Nc2cc(Cl)cc(Cl)c2)n1	1	·	-115	-1	·
CCOC(=O)c1ccc(NC(=S)Nc2cccc(C)n2)cc1	1	·	10	·	48*
Cc1nc2ccccc2c2c1CC(C(C)(Cl)Br)O2 (stereo not given)	·	-14	74*	1	-47
Cc1ccnc(NC(=O)Nc2ccc(Br)cc2Cl)c1	-1	·	-253	·	133*
COc1ccc(-c2nc3cc(C)c(Br)c(C)n3c2Cc2ccccc2)cc1OC	·	-1	71*	0	11
CCC(C)N(C(=O)CSc1nnc(-c2ccco2)n1C)C1CCS(=O)(=O)C1 (stereo not given)	1	1	-57	·	23
c1ccc2c(c1)[nH]c1c(N3CCOCC3)ncnc12	-1	5	·	-5	-4
COc1cccc(/C=N/Nc2ccc(C(=O)O)cc2)c1O	1	-1	86*	-8	0
CCN(C(=O)CSc1nnc(Cn2nnc3ccccc32)o1)c1nc(C)cs1	-1	·	11	14	·
CNC[C@@H]1OCCCC[C@@H](C)Oc2ccc(NS(=O)(=O)c3cccs3)cc2C(=O)N([C@H](C)CO)C[C@H]1C	·	-29	34[16.7 µM]	·	8
Cc1cccc(C(=O)NNC(=O)CCC(=O)Nc2cccc(Cl)c2C)c1	4	·	-4	2	10
CC(C)(C)C1CCC(CN2C(Nc3ccccc3)=NC[C@@H]2Cc2ccccc2)CC1 (stereo not given in full)	·	14	-1	?	86*
Cc1cc(OCC(=O)OCC(=O)c2c(N)n(C)c(=O)n(C)c2=O)ccc1Cl	39	4	-6	2	3
CCOc1ccc(N2C(=O)Cc3ccccc3C2=O)cc1	0	3	-7	43*	-6
CC=Cc1ccc2n(c1=O)C[C@@H]1[C@@H](CO)[C@H](C(=O)NCc3ccc(F)cc3)N(C)[C@H]21 (mixture of isomers)	·	-1	·	3	0
Cc1ccc(C(=O)CN2C(=O)c3ccccc3S2(=O)=O)cc1	-2	·	78*	40	4
CCOC(=O)C1=C(c2ccccc2)c2ccccc2N(S(=O)(=O)C(F)(F)F)C1C(=O)OCC (stereo not given)	·	5	60*	-8	-16
COc1ccc(C#Cc2ccc3c(c2)[C@H]2[C@H](CCN2C(=O)c2ccccn2)[C@@H](CO)N3)cc1	·	26*	·	-1	2
Cc1oc2ccc(O)c(CN3CCOCC3)c2c1C(=O)c1ccc(Cl)cc1	6	·	?	·	·
CN(C)CCCN(C(=O)c1ccco1)c1nc(-c2ccc(Cl)cc2)cs1	·	26*	0	-9	-26
O=C(Nc1cccc2ncccc12)c1ccc(Cl)cc1	-2	-8	-8	20	-2
O=C1C=CC(=O)N1CCCCCCN1C(=O)C=CC1=O	0	·	-15	·	202*
CC(NNC(=S)N1CCCCCC1)c1ccc2ccccc2n1 (stereo not given)	0	7	69*	·	-10
COc1ccc(CC(N)c2csc(NC(=O)Nc3ccccc3Cc3ccccc3)n2)cc1 (stereo not given)	0	15	98*	-27	-17
SMILES	NSD2 HMT inh	AF4-AF9 inh	HIV Env fusion	PGC1a acetyl inh	INS-1E GSIS act
O=C(Cc1ccccn1)NCC[C@@H]1CC[C@H](NC(=O)Nc2ccc(C(F)(F)F)cc2)[C@H](CO)O1	·	1	-5[16.7 µM]	78*	7
Cc1ccc(S(=O)(=O)Nc2ccccc2C(=O)NCc2cccnc2)cc1	-6	-1	11	91*	17
CC(C)OC(=O)CSc1nnc2n1C(C)(C)Cc1ccccc1-2	1	·	-396	0	·
O=C(Oc1ccc(/C=N/NC(=O)c2ccccn2)cc1)c1cccc(Br)c1	1	-6	-106	·	44*
O=C(Nc1cccc2ccccc12)NC1CCCCC1O (stereo not given)	·	-7	-8	·	·
O=S(=O)(c1ccc(Cl)cc1)c1snnc1-c1ccccc1	-2	·	·	42*	·
CCCCCCCCN1C(=O)[C@@H](CC(=O)N2CCN(C(=O)C3CC3)CC2)C[C@@]2(C(=O)OC)C1=C[C@H](C1CCCC1)O[C@@H]2C	·	1	?	·	72*
CO[C@@H](CN(C)S(=O)(=O)c1ccc(Cl)cc1)[C@@H](C)CN([C@H](C)CO)S(=O)(=O)c1cccc(Cl)c1	·	-3	64*[16.7 µM]	-29	-30
Cc1nc2c(-c3ccc(F)cc3)c(C)nn2c(C)c1CCC(=O)N1CCN(c2ccc(F)cc2)CC1	·	-1	56*	5	-29
Cc1ccc(SCC(=O)OC(C)C(=O)NCc2ccccc2)cc1C (stereo not given)	-5	-2	22	·	2
CCCNC(=O)C1(C)CCCN(C(=O)/C=C/c2ccccc2)C1 (stereo not given)	-1	2	10	4	·
COc1ccc(C(CC(=O)Nc2ccccn2)N2Cc3ccccc3C2=O)cc1 (stereo not given)	0	3	9	76*	-23
Cc1cc(C)cc(CN2CCC(Oc3ccc(C(=O)N4CCCC4)cc3)CC2)c1	12	7	9	-18	-1
Cc1ccc(S(=O)(=O)Nc2cccc3c2O[C@@H](CN(C)Cc2ccc(C(=O)O)cc2)[C@@H](C)CN([C@H](C)CO)C3=O)cc1	·	-1	5[16.7 µM]	7	9
Cc1cc(C)cc(NC(=S)N(CCCN2CCN(C)CC2)Cc2cccs2)c1	2	2	-5	·	23
COc1ccc(NC(=O)/C(=C/c2ccc(OC(C)=O)c(OC)c2)NC(C)=O)cc1	-2	-1	-1	·	4
CC(/C=C(\NC(=O)c1ccccc1)C(=O)N=Nc1c(O)[nH]c2ccc(C)cc12)=C\c1ccccc1	0	·	·	-5	-30
COC(=O)c1ccc2c(c1)NC(=O)CS2	2	-1	-8	8	9
CCCCn1c(SCC(=O)Nc2nnc(C(C)C)s2)nc2c1c(=O)n(C)c(=O)n2C	23	·	55*	-2	-20
COc1cccc(-c2nnc3sc(C4CCCCC4)nn23)c1	-2	·	123*	·	·
CCOc1ccccc1CNC(=O)CCn1ccc2cc(S(=O)(=O)N3CCCCC3)ccc21	1	-2	62*	1	9
O=C(C[C@@H]1CC[C@H](NC(=O)C2CCC2)[C@H](CO)O1)NC1CCC1	·	-1	-4[16.7 µM]	-4	4
CC(c1ccccc1C(O)c1ccccc1)N(C)C (stereo not given)	·	2	·	12	21
